This is a sample that favours compounds with a hit; in the whole collection about 1.6% have one here.
KCNQ2 enhance = potentiators of rat KCNQ2 potassium channel. B-score at 10 µM. CHO-K1 KCNQ2, FluxOR thallium flux fluorescence; hits give high values. 0.54% of 310,000 active;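 active = fluorescence ratio B-score at least 3 SD of library B-scores, with initial fluorescence B-score within 3 of them, cut at about 5.3 in these data; same plate scores as AID 2156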;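 also: B-score of peak minus minimum over baseline fluorescence ratio after K+ and Tl+ stimulus; positive B-score means potentiation of KCNQ2 with more thallium influx and brighter signal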
KCNQ2 inh = rat KCNQ2 potassium channel inhibitors, primary screen, cell-based, CHO-K1, FluxOR thallium flux, B-score; B-score at 10 µM; AID 2156, 2009; 1.1% of 310,000 active; Potassium voltage-gated channel subfamily KQT member 2 (Rattus norvegicus), O88943; 20 min; hits give low values;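 active = fluorescence ratio B-score at most minus 3 library SDs, with starting brightness B-score within 2 library SDs, cut at about -5.5 in these data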
KCNQ2 block conf = rat KCNQ2 potassium channel inhibitors, confirmation, cell-based, thallium flux; shares compounds with KCNQ2 inh; KCNQ2-expressing cells, inhibition; hits give low values; activity change, negative = inhibition, % at 10 µM; 57% of 1,000 active; AID 493025, 2011
KCNQ1 spec = human KCNQ1 channel inhibition, counter-screen for KCNQ2 inhibitor project, cell-based, FluxOR thallium flux; shares compounds with KCNQ2 inh; 15% of 1,000 active; KCNQ1-expressing cells, FluxOR thallium flux fluorescence; hits give low values; activity change, negative = inhibition, % at 10 µM;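 active = activity change at least 3 SD of negative controls below their mean in both duplicate wells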;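 also: CHO cells stably transfected with KCNQ1 and depolarized by potassium stimulus; peak minus minimum fluorescence over baseline after thallium addition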
Target sequence (P51787 whole entry, looked up): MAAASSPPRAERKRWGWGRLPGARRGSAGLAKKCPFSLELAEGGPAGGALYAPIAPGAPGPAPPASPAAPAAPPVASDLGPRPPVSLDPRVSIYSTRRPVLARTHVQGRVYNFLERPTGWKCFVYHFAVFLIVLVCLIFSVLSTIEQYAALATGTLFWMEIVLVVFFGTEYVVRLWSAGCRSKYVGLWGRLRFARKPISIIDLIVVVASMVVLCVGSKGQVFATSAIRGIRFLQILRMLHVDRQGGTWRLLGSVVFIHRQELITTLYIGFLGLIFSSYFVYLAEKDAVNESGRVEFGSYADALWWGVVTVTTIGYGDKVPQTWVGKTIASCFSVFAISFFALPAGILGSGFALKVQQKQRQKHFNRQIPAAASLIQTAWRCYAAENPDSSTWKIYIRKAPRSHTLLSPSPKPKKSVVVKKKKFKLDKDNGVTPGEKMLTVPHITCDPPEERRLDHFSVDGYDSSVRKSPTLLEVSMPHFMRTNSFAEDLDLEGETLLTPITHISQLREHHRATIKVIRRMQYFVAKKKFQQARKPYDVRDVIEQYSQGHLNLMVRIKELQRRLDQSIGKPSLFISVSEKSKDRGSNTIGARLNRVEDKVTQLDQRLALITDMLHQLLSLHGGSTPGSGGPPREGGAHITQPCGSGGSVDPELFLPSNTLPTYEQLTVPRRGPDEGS
CHO Tl ctr = thallium flux change in parental CHO cells, counter-screen for KCNQ2 inhibitor project. hits give low values. 14% of 1,000 active. activity change, % at 10 µM. shares compounds with KCNQ2 inh
KCNQ2 patch conf = rat KCNQ2 channel inhibitors, confirmation, cell-based, automated patch clamp, single concentration | calls only at 10 µM | shares compounds with KCNQ2 inh | 49% of 550 active | AID 588531, 2011 | KCNQ2-expressing cells, automated patch clamp current
A number is an active result; i = inactive; nt = not tested or not shown; + = active, no number. Unless noted, no rule for the calls is given here.

SMILES	KCNQ2 enhance	KCNQ2 inh	KCNQ2 block conf	KCNQ1 spec	CHO Tl ctr	others
c1cncc(-c2nc(NCc3ccc4c(c3)OCO4)c3ccccc3n2)c1	nt	i	nt	nt	nt
Cc1ccc(-c2n[nH]c(=S)n2/N=C/c2ccc(C)o2)cc1	nt	i	nt	nt	nt
Nc1nc2ccccc2n1CCOc1ccc(Cl)cc1	i	i	nt	nt	nt
Cc1cc(C)n(-c2nc(NCCN(C)C)c3c4c(sc3n2)COC(C)(C)C4)n1	i	i	nt	nt	nt
CCOC(=O)c1cnc(-n2nc(C)cc2C)nc1NC1CCCCC1	i	-8.9	-33%	i	i	KCNQ2 patch conf=+
CCOC(=O)c1ccc2c(c1)nc(COc1ccc3ccccc3c1)n2CC	i	-9.1	i	i	i
COc1cccc(C(C[N+](=O)[O-])c2c(C)[nH]n(-c3ccccc3)c2=O)c1 (configuration not stated)	i	-12	i	i	i
Cc1ccccc1OCC(=O)NCCC1=CCCCC1	i	-7.34	i	i	i
O=C(N/N=C/c1ccccc1)c1sccc1OCc1ccc(F)cc1	i	-6.8	i	i	i
O=C(CSc1ncnc2c1oc1ccccc12)c1cccs1	i	i	nt	nt	nt
O=C(COc1ccccc1)NCC(c1ccco1)N1CCN(c2ccccc2)CC1 (configuration not stated)	nt	i	nt	nt	nt
O=C(OCC(=O)N1CCN(C(=O)c2ccco2)CC1)c1sc2ccccc2c1Cl	nt	i	nt	nt	nt
CCCCN1C(N)=NC[C@@H]1Cc1ccc(O)cc1	nt	i	nt	nt	nt
CCOc1ccc2oc(C(=O)N3CCN(c4ccccc4OCC)CC3)c(C)c2c1	i	-9.78	i	i	i
C=CCn1c(SCC(N)=O)nc2sc3c(c2c1=O)CCC3	i	-9.3	i	i	i
CCN1CCc2nc3ccccc3c(C(=O)Nc3ccc(F)cc3)c2C1	i	-9.41	i	i	i
N=c1c2c(ncn1Cc1ccco1)Oc1ccc3ccccc3c1C2c1ccccc1 (configuration not stated)	i	i	nt	nt	nt
CCCCN(C)c1nc(-c2ccco2)c2c(c1C#N)CC(C)(C)OC2	i	-8.16	i	i	i
CC(C)(C)c1ccc2c(c1)OC(C(=O)N/N=C\c1ccc(-c3cccc(C(=O)O)c3)o1)CO2 (configuration not stated)	i	i	nt	nt	nt
CN1CCN(C(=O)/C(=C\c2ccccc2)c2ccccc2)CC1	i	i	nt	nt	nt
O=C1NCC(O)=C1C=NCCO	i	i	nt	nt	nt
CCc1ccc(NS(=O)(=O)c2ccc3c(c2)CCN3C(=O)CCC(=O)O)cc1	nt	i	nt	nt	nt
CC1=C(C(N)=O)C(c2cccs2)n2nc(-c3cccc(C)c3)nc2N1 (configuration not stated)	i	i	nt	nt	nt
COc1ccc(Cl)cc1NC(=O)C(C)N(C)Cc1cccc(Cl)c1Cl (configuration not stated)	i	-7.3	i	i	i
O=C(/C=C/c1ccco1)Nc1sc2c(c1C(=O)O)CCC2	i	i	nt	nt	nt
SMILES	KCNQ2 enhance	KCNQ2 inh	KCNQ2 block conf	KCNQ1 spec	CHO Tl ctr	others
COc1ccc(Br)cc1CNC(=O)CN1C(=O)C(c2ccccc2)Oc2cccnc21 (configuration not stated)	i	-7	-26%	i	i	KCNQ2 patch conf=+
CC(C)(C)OC(=O)N1CCC[C@H]1c1nnc(SCc2ccc(Cl)cc2Cl)o1	i	-7.16	i	i	i
CN(CC(=O)Nc1ccccc1Sc1ccccc1)Cc1nc2ccccc2c(=O)[nH]1	nt	i	nt	nt	nt
Cc1onc(-c2ccccc2)c1C(=O)Nc1ccc(Cl)cn1	nt	i	nt	nt	nt
COc1ccc(-c2oc3c4c(cc(OC)c3c(=O)c2CC=C(C)C)OC(C)(C)C=C4)c(OC)c1	i	-9.01	i	i	i
Cc1cc(C)c(S(=O)(=O)NCc2ccccn2)cc1C	nt	i	nt	nt	nt
CCCCC#Cc1ccc(C(=O)NNC(=O)Nc2ccccc2)o1	nt	i	nt	nt	nt
CCn1nc(C)cc1-c1nnc(SCC(=O)Nc2ccccc2)n1CCCOC	i	i	nt	nt	nt
CCSc1nc(N)nc(-c2cccs2)c1C#N	i	i	nt	nt	nt
CCc1ccc(NC(=O)c2cccc(C(=O)Nc3ccc(CC)cc3)n2)cc1	i	i	nt	nt	nt
CCN(CC)S(=O)(=O)c1ccc(OC(C)C)c(NC(=O)c2c3c(nc4ccccc24)CCN(Cc2ccccc2)C3)c1	nt	i	nt	nt	nt
Cc1cnn(C(=O)c2cc(-c3ccccn3)nc3ccc(Cl)cc23)c1	nt	i	nt	nt	nt
O=C(NCC(c1cccs1)N1CCOCC1)c1ccc(Cl)s1 (configuration not stated)	i	-9.71	i	i	i
O=C(Cc1ncc(C(F)(F)F)cc1Cl)NCc1cccnc1	i	i	nt	nt	nt
Cc1ccccc1CSCCNC(=O)COc1ccc(Cl)cc1	i	-8.57	i	i	i
CCCOC(=O)C[N+](C)(C)CCOC1CC2CCC1(C)C2(C)C (configuration not stated)	nt	i	nt	nt	nt
CC(C)c1nc(N2CCN(C(=O)c3ccco3)CC2)c2c3c(sc2n1)CCCC3	i	-8.69	i	i	i
COc1ccc(CCNc2cc(C)nc3c(-c4ccccc4)cnn23)cc1OC	nt	i	nt	nt	nt
NC(=S)NN=C(Cc1ccccc1)Cc1ccccc1	i	-5.63	nt	nt	nt
O=[N+]([O-])c1ccc(Sc2cccc[n+]2[O-])c2nonc12	i	-14.6	-64.0%	-57.0%	-60.0%	KCNQ2 patch conf=i
CCc1ccc(C(=O)NNc2cc(Cl)ccc2Cl)cc1	i	i	nt	nt	nt
COc1cc(C(=O)NCc2ccc(S(N)(=O)=O)cc2)ccc1OCC(=O)Nc1cccc(C(F)(F)F)c1	i	i	nt	nt	nt
CSc1nc(-c2cccs2)c(C#N)c(=O)[nH]1	i	i	nt	nt	nt
Cc1cc(/C=C(/C#N)C(=O)O)c(C)n1CCC(C)C	i	i	nt	nt	nt
Cc1ccc2nnnc(-c3ccccc3)c2c1	i	i	nt	nt	nt
SMILES	KCNQ2 enhance	KCNQ2 inh	KCNQ2 block conf	KCNQ1 spec	CHO Tl ctr	others
N#Cc1nc(COc2ccccc2)oc1N1CCC(Cc2ccccc2)CC1	i	-11.1	-29.5%	i	i	KCNQ2 patch conf=i
Cc1ccn2c(/C=N/OCc3ccc(F)cc3)c(-c3ccc(Cl)cc3)nc2c1	i	-9	-26%	i	i	KCNQ2 patch conf=+
N=c1n(Cc2ccccc2)c2ccccc2n1CC(O)c1ccco1 (configuration not stated)	i	i	nt	nt	nt
O=C(C1=C[C@H](C2CCCCC2)C[C@H](OCc2ccc(CO)cc2)O1)N1CCN(Cc2ccc3c(c2)OCO3)CC1	nt	i	nt	nt	nt
Cc1ccc(C(=O)Nc2c(-c3cccs3)nc3cc(C)ccn23)cc1	i	i	nt	nt	nt
CCN(CC)S(=O)(=O)c1ccc(N2CCOCC2)c(NC(=S)NC(=O)c2ccco2)c1	i	-7.27	-34.0%	i	i	KCNQ2 patch conf=+
COc1ccc(C(=O)NCC(c2ccco2)N2CCc3ccccc3C2)cc1 (configuration not stated)	nt	i	nt	nt	nt
Cc1cc(C)nc(SCCN(C)C)n1	i	i	nt	nt	nt
Cc1sc2ncnc(SCC(=O)N3CCN(C(=O)c4ccco4)CC3)c2c1C	i	i	nt	nt	nt
O=C(CSc1nncn1-c1ccccc1)NC1CCCC1	i	i	nt	nt	nt
Cc1ccc(OCc2ccc(C(=O)NN)o2)cc1C	nt	i	nt	nt	nt
O=C(c1cc2ccccc2o1)N(Cc1ccco1)Cc1cccs1	i	-12	-41%	-40%	-32%	KCNQ2 patch conf=i
O=C(NCC1CCCCC1)c1cccnc1	nt	i	nt	nt	nt
CCc1nc(Nc2ccc3c(c2)OCCO3)c2oc3ccccc3c2n1	nt	i	nt	nt	nt

Source: PubChem BioAssay
